# Results taken from PubChem BioAssay (Tox21).
# Records with an inconclusive call do not appear. A number with no mark means an inactive call. Calls of active or inactive are those of the source. Calls come from the whole dose curve; as a rule, active = well fitted curve in the direction sought with a large enough effect in the signal ratio in the repeat runs (not every such curve was filed as active); inconclusive = weak or mixed curves, or a change in a side signal; inactive = no such curve, though single readings can be large or run the other way; the % refers to the signal ratio.
# Test: qHTS assay to identify small molecule agonists of the NFkB signaling pathway (AID 1159509)
# Conditions: NFkB-bla ME-180 cells, beta-lactamase FRET ratio, 5 h; series mostly up to 61 µM
# Description: National Center for Advancing Translational Sciences [NCATS]
# NIH Chemical Genomics Center [NCGC]
# U.S. Environmental Protection Agency [EPA]
# National Institutes of Environmental Health Sciences [NIEHS]
# National Toxicology Program [NTP]
# U.S. Food and Drug Administration [FDA]
# Transcription factors and their stimulated target gene expression play pivotal roles across many cellular processes including responses to environmental stimuli. Proper regulation of associated pathways is critical to maintain cell health and function. Constitutive activation of transcription factor pathways has been implicated in tumors as it may block cellular functions such as apoptosis and lead to invasion and metastasis. One important transcription factor that stimulates gene expression in response to cytokines, UV radiation, and other stimuli is nuclear factor-kappa B (NFkB). To measure activation of the NFkB pathway, the CellSensor NFkB-bla ME-180 cell line (Life Technologies, Carlsbad, CA) that stably expresses beta-lactamase reporter gene under the regulation of a NF-kB response element was used. This assay allows measurement of the NFkB pathway activity induced by compounds in a ME-180 cell line. This system quantitates NF-kB activity using a FRET-based assay system where beta-lactamase expression disrupts FRET, allowing for fluorescent measurement of activity. This cell line has been used to screen the Tox21 10K compound library and to identify compounds that induce the NFkB pathway activity.
# Tox21 Assay Protocol Summary:
# NFkB-bla ME-180 cells were dispensed at 2,000 cells/6 uL of assay medium per well into black wall/clear-bottom 1536-well plates using a Multidrop Combi (ThermoFisher Scientific, Waltham, MA) dispenser. After the assay plates were incubated at 37 C and 5% CO2 for an overnight, 23 nL of compounds dissolved in DMSO, positive controls or DMSO only was transferred to the assay plate by a Pintool station (Kalypsys, San Diego, CA). The assay plates were incubated at 37 C and 5% CO2 for 5 hr. One uL of LiveBLAzer B/G FRET substrate (Life Technologies) was added using a Flying Reagent Dispenser (Aurora Discovery, San Diego, CA) and the plates were incubated at room temperature for 1.5 hr. Fluorescence intensity (405 nm excitation, 460 nm and 530 nm emissions) was measured using an Envision plate reader (PerkinElmer, Shelton, CT).
# % is set by controls: 0 for no effect and ±100 for the full control effect.
SMILES,outcome,activation
CCOc1cc(NC(C)=O)ccc1C(=O)OC,inactive,–
Oc1ccccc1-c1nnco1,inactive,–
O=C(O)c1cc(Cl)cc([N+](=O)[O-])c1Cl,inactive,–
CCOC(=O)/C=C/c1ccccc1,inactive,–
Cc1cc(C(C)(C)C)c(O)c(C)c1CC1=NCCN1,inactive,–
C=C(C)C(=O)OCC(C)(C)COC(=O)C(=C)C,inactive,–
COc1ccc2c(c1OC)C(=O)O[C@@H]2[C@H]1c2c(cc3c(c2OC)OCO3)CCN1C,inactive,–
CC(=O)CCCCn1c(=O)c2c(ncn2C)n(C)c1=O,inactive,–
Nc1ccc2cc(S(=O)(=O)O)cc(O)c2c1,inactive,–
CCCCNC1CC(C)(C)NC(C)(C)C1,inactive,–
NS(=O)(=O)c1ccc(NC(=O)CCC(=O)O)cc1,inactive,–
Nc1ccc(S(=O)(=O)Nc2ccc(Cl)nn2)cc1,inactive,–
c1ccc2nccnc2c1,inactive,–
CC1=C(C(=O)O)N2C(=O)[C@@H](NC(=O)[C@H](N)c3ccc(O)cc3)[C@H]2SC1,inactive,–
CC(=O)N[C@@H](CCC(=O)O)C(=O)O,inactive,–
CC(C)CCCC(C)(C)O,inactive,–
CCCCCCOC(=O)CC,inactive,–
COc1ccc(S(=O)(=O)N2c3ccc(Cl)cc3[C@@](O)(c3ccccc3Cl)[C@H]2C(=O)N2CCC[C@@H]2C(N)=O)cc1OC,inactive,–
CCCCCCN,inactive,–
NNc1nnc(NN)c2ccccc12,inactive,–

SMILES,outcome,activation
Cc1ccc2c(c1)OCC(=O)CO2,inactive,–
BrCCCCCBr,inactive,–
CN=C(NC#N)Nc1ccc(C2=NNC(=O)CC2C)cc1 (stereo not given),inactive,–
CC(C)c1ccc2cc(C(C)C)ccc2c1,inactive,–
OCCC(F)(F)C(F)(F)C(F)(F)C(F)(F)C(F)(F)C(F)(F)C(F)(F)C(F)(F)F,inactive,–
C=C(C)C(=O)OCc1ccccc1,inactive,–
CC(C)(C)NC(N)=O,inactive,–
C=C(C)C1CCC(C)(O)CC1 (stereo not given),inactive,–
CCCCCCCCC(=O)Cl,inactive,–
O=S(O)(O)=S,–,-0.163% [at 6.95 µM]
Cc1ccc(S(=O)(=O)O)c(C)c1,inactive,–
CC(COC(C)(C)C)OCCCO (stereo not given),inactive,–
O=C1c2cccc3c2[C@H](CCC3)CN1[C@@H]1CN2CCC1CC2,inactive,–
CCOc1cc([N+](=O)[O-])c(OCC)cc1N1CCOCC1,inactive,–
CC(CN)CC(C)(C)CCN (stereo not given),inactive,–
CC(C)C(=O)OCc1cccc(OC(=O)[C@@H]2N3C(=O)[C@@H](NC(=O)Cc4ccccc4)[C@H]3SC2(C)C)c1,inactive,–
NC(CO)C(=O)NNCc1ccc(O)c(O)c1O (stereo not given),inactive,–
COc1ccc2c(c1)C(=O)N(CCc1ccc(S(=O)(=O)NC(=O)NC3CCCCC3)cc1)C(=O)C2(C)C,inactive,–
CN1CCN(CC(=O)N2c3ccccc3C(=O)Nc3cccnc32)CC1,–,-0.0785% [at 6.95 µM]
CC(=O)OC(C)OC(=O)C(C)c1ccc(-c2ccccc2)c(F)c1 (stereo not given),inactive,–
